In the library only some 7.1% were active in any assay of this set; here they are far more common.
PINK1 expr mod – modulators of PINK1 expression; AID 624263; 410,000 compounds, 0.2% hits; Potency, µM (series often up to 76.6 µM), actives largely listed as activators; PINK1 immunofluorescence, high-content cytometry, 24 h; active = well fitted activation curve with a large enough effect; inconclusive = small, poorly fitted or top-dose-only effect; cell line not stated here; note: nearly all actives have a fitted effect of over 65% in size
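Decision-based qHTS: stable cells, 24 h exposure to five compound concentrations, CCCP as control. Fixed cells stained for PINK1 plus nuclear, mitochondrial and cell markers, cytometer read.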
ATXN viability – cell viability loss in ATXN counter-screen | 400,000 compounds, 0.49% hits | Potency, µM (highest dose often 56.7 µM), usual class: cytotoxic | S2 cells (HEK-293 line with an ATXN2-luciferase reporter) viability, CellTiter-Fluor protease fluorescence, 24 h; note: nearly all actives have a fitted effect of over 40% in size
ATXN2 expr inh – inhibitors of ATXN2 expression | Potency, µM (titrated, usually from 57 µM), hits mostly inhibitors | 360,000 compounds, 0.72% hits | HEK-293 ATXN2-luciferase reporter, luminescence, 24 h; note: nearly all actives have a fitted effect of over 55% in size
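qHTS (up to 57 uM final) was run with 24 h compound exposure of reporter cells at 37 °C. Each well was multiplexed: SteadyGlo luminescence measured ATXN2-luciferase expression after a fluorogenic Gly-Phe-AFC viability readout (25 uM final).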
IL1B secr inh – inhibitors of inflammasome signaling (IL-1 beta secretion). THP-1 LPS/ATP IL-1B secretion, AlphaLISA, 16 h; active compounds read low. activity change, % at 57.5 µM. 360,000 compounds, 4.7% hits; in the data active = activity change below about -50%; inconclusive = mostly about -30% to -49%
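THP-1 cells pretreated 1 hr with compounds (up to 57.5 uM final), then stimulated with LPS (250 ng/mL final) plus ATP (1.25 mM final); secreted IL-1B measured by AlphaLISA after 16 hr, decreased signal indicating inhibition.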
MCF10A rerep – induces DNA re-replication in MCF 10a normal breast cells; MCF 10A DNA re-replication, Hoechst nuclear intensity, 48 h; Potency, µM (doses to about 46.1 µM), actives largely listed as activators; 350,000 compounds, 2.9% hits; AID 624296; note: nearly all actives have a fitted effect of over 50% in size
SW480 rerep – induces DNA re-replication in SW480 colon adenocarcinoma cells. SW480 DNA re-replication, Hoechst DNA content imaging, 48 h. Potency, µM (doses to about 46.1 µM), hits mostly activators. 340,000 compounds, 1.8% hits. AID 624297; note: nearly all actives have a fitted effect of over 55% in size
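Hoechst fluorescence of nuclei (405 nm excitation, 500-530 nm emission) measured by plate-scanning imager after 48 hr compound exposure at 37 C; re-replication scored as increased number of nuclei with elevated intensity.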
Numbers stand for hits; - = inactive; ? = inconclusive; . = no result shown; [ ] = another dose, or the depositor's remark. Unless noted, calls come from the whole dose curve; as a rule, active = well fitted curve in the direction sought with a large enough effect; inconclusive = small, poorly fitted or top-dose-only effect, or another doubt; inactive = no such curve, though single readings can be large; an effect the other way counts as inactive or inconclusive.

SMILES	PINK1 expr mod	ATXN viability	ATXN2 expr inh	IL1B secr inh	MCF10A rerep	SW480 rerep
CCCN1CNc2c(c(=O)[nH]c(=S)n2CCc2ccc(C)c(C)c2)C1	-	.	.	.	.	.
Cc1ccc(C)n1-c1ccc(C(=O)/C=C/N(C)C)cc1	-	-	-	-87	23µM	?
O=[N+]([O-])c1ccc(/C=N/Nc2ccnc3cc(Cl)ccc23)o1	-	?	-	-94.1	-	3.66µM
CCCn1c(CN2CCN(C(=O)OCC)CC2)nc2cc(NC(=O)CC)ccc21	-	-	-	-	16µM	6.5µM
COc1ccccc1[C@H]1C(c2cccc(C)c2)=NN(c2ccccc2)[C@@H]1CO	-	.	-	-	?	0.326µM
O=C1/C(=C/c2cccnc2)SC(=S)N1C1CCS(=O)(=O)C1 (configuration not stated)	-	-	-	-93	15µM	?
CO[C@H]1C=CO[C@@]2(C)Oc3c(C)c(O)c4c(O)c(c(C=NN5CCN(C)CC5)c(O)c4c3C2=O)NC(=O)C(C)=CC=C[C@H](C)[C@H](O)[C@@H](C)[C@@H](O)[C@@H](C)[C@H](OC(C)=O)[C@@H]1C	-	28µM	-	-	-	?
COc1ccccc1OCC(=O)N/N=C/C=C/c1ccc([N+](=O)[O-])o1	?	?	?	-100	?	?
Cc1ccc(NC(=O)CCCn2c(=O)c3cccn3c3ccccc32)c(C)c1	-	.	.	.	.	.
COc1ccc(C=O)cc1OS(=O)(=O)c1ccc(NC(C)=O)cc1	-	-	-	-	?	18.4µM
CC(Oc1ccccc1Cl)C(=O)Nc1ccc(S(=O)(=O)N2CCN(C)CC2)cc1 (configuration not stated)	-	-	-	-55	?	?
COc1ccc(C(CCNCc2ccc(OC)c(OC)c2)c2ccc(F)cc2)cc1 (configuration not stated)	-	-	-	-	-	?
Cc1ccc(NC(=O)NCCOCCn2c(=O)oc3ccccc32)c(C)c1	-	-	-	.	.	.
Cc1cc2c(cc1S(=O)(=O)CCC(=O)N1CCCC(C)C1)OCC(=O)N2 (configuration not stated)	-	-	-	.	.	.
CCOC(=S)SCC(=O)Nc1nc(-c2ccccc2)cs1	-	?	-	?	21µM	?
CCOC(=O)c1ccc(NC(=O)c2cn(-c3ccccc3)nc2-c2ccc(OC)c(OC)c2)cc1	-	-	-	.	.	.
OC(CNC1Cc2ccccc2C1)COc1ccc(Cl)cc1 (configuration not stated)	-	-	-	-	-	-
CCCn1c2ccccc2c2cnn(CC(=O)Nc3ccccc3OC)c(=O)c21	-	.	.	.	.	.
Cc1cc(NC(=O)CSc2nc3ccccc3n2CCC#N)no1	-	-	.	-55.6	-	-
CCOc1ccc(C(=O)OC(C)C(=O)N2CCN(Cc3ccccc3)CC2)cc1 (configuration not stated)	-	-	-	-	-	-
COc1ccc(N2CC(O)=C(c3nc4ccccc4s3)C2=N)cc1	11.2µM	-	-	-	-	-
Cc1ccc(S(=O)(=O)c2nc(S(C)(=O)=O)sc2N2CCN(C)CC2)cc1	-	-	-	?	-	-
O=C(CNC(=O)c1ccc(Br)cc1)c1ccc(Br)cc1	-	?	-	-	-	-
COc1ccc(-c2ccc(NS(=O)(=O)c3ccc(F)c(C(F)(F)F)c3)cc2)nn1	-	-	-	.	.	.
CCN1CCCC1CNc1ncnc2c1[nH]c1ccc(Cl)cc12 (configuration not stated)	-	-	?	-110	?	-
SMILES	PINK1 expr mod	ATXN viability	ATXN2 expr inh	IL1B secr inh	MCF10A rerep	SW480 rerep
Clc1ccc(Cn2c(-c3cccnc3Cl)nc3ccccc32)c(Cl)c1	-	-	-	-	16µM	-
O=c1oc2ccc3ccccc3c2cc1-c1nnc(-c2ccccc2)o1	-	-	-	-58	1µM	-
Nc1ccc(O)cc1C(=O)OCC(=O)c1ccc(C2CCCCC2)cc1	?	?	?	-94	23µM	9.2µM
COc1cc(NCCC(=O)c2cccs2)c(OC)cc1Cl	-	-	-	-	21µM	?
CCN1C(=O)C(O)(CC(=O)/C=C/C=C/c2ccccc2)c2ccccc21 (configuration not stated)	-	-	-	?	?	-
COC(=O)[C@@]12C[C@@H](CC(=O)N3CCC(c4ccccc4)CC3)C(=O)N(CCc3ccc(OC)c(OC)c3)C1=CCC(C)(C)C2	.	.	.	-	.	.
COc1ccc(C[C@H]2CN3C(=NC[C@@H]3Cc3ccc(O)cc3)N2CCNC(=O)c2ccc(C)c(Br)c2)cc1	-	.	25µM	-	-	-
Cc1cc(C)c(C)c(C(=O)CSc2nnc(-c3ccc4[nH]c(C)c(C)c4c3)o2)c1C	-	-	-	?	13µM	?
O=C(Nc1csc(Cc2c(Cl)cccc2Cl)n1)NN1CCOCC1	-	-	-	-84	-	-
CCOc1ccccc1OCC(=O)Nc1nnc(C)s1	.	-	-	-58	?	-
CC(=O)N1CC(c2ccccc2)C(c2ccc(Cl)cc2)=N1 (configuration not stated)	-	-	-	-	-	-
Cc1nc2c(ccc3nc(NC(=O)c4ccc5c(c4)OCCO5)sc32)s1	-	?	-	?	2.3µM	?
COc1ccc(Cl)cc1NC(=O)C(C)N1CCN(C/C=C/c2ccccc2)CC1 (configuration not stated)	-	?	?	-59	?	-
COc1ccccc1/C=C/C1(C(=O)NC2CCCC2)CC(=O)N1c1ccccc1 (configuration not stated)	-	?	.	-	9.2µM	7.3µM
NC1=NC[C@H](c2ccccc2)N1CC1CCCCC1	-	-	-	-54	-	-
CC(=O)N1c2ccc(Cl)cc2C2OCCC2C1c1ccco1 (configuration not stated)	-	-	-	-	-	-
CN(C)C1=NCCN1CCC1CCCC1	-	-	-	-	-	-
O=[N+]([O-])c1ccccc1-c1cc(-c2cc(Cl)ccc2O)n[nH]1	?	?	-	-101	?	-
CCNc1nc(NCC)nc(SCCOC(=O)c2ccccc2)n1	-	-	-	-	-	-[9.22 µM]
CC(=O)Nc1cc(C(=O)N2CCc3ccccc3C2)ccc1Sc1ccc(Cl)cc1	-	-	-	-	23µM	-
COc1cc2c(=O)c(C(=O)c3ccc(C)c(C)c3)cn(Cc3ccccc3F)c2cc1OC	-	?	-	.	.	.
Cc1ccc(Cn2c(O)c(N=O)c3ccccc32)cc1	-	?	-	-87.6	-	-
O=S(=O)(Nc1ccc(-c2csc(-c3ccccc3)n2)cc1)c1ccc(F)cc1	-	?	?	-100.9	16.4µM	-
CC(C)CC1Nc2ncnc(N3CCCCC3)c2N(Cc2ccccc2)C1=O (configuration not stated)	-	?	-	-	-	?
Cc1nn(Cc2cccc(C(=O)N3N=C(C(F)F)CC3(O)C(F)F)c2)c(C)c1[N+](=O)[O-] (configuration not stated)	-	-	-	-	?	-

Compound activity as filed in PubChem BioAssay.
